Screening results from PubChem BioAssay.
Only some compounds are listed: those with a hit (about 6.5% of all), similar ones and a draw of the others.
HT1080NT lethal: kills 2HG-producing HT-1080-NT fibrosarcoma cells. Potency, µM (doses to about 46.1 µM), inactives show at the highest dose activity, negative = less viability, most hits filed as cytotoxic. hit rate 1.6% among 360,000. HT-1080-NT fibrosarcoma viability, CellTiter-Glo ATP luminescence, 48 h. AID 686970;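 further: NT is the 2HG producing partner of a matched IDH1 knockdown line; potency means the concentration at half of the fitted maximal effect; 0% = DMSO-treated cells and -100% = media-only wells without cells; nearly all actives have a fitted effect of over 55% in size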
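HT-1080-NT fibrosarcoma cells (2HG-overproducing), 750 cells/well in RPMI with 5% FBS, dosed after 2 h and incubated 48 h at 37C. CellTiter-Glo luminescence normalized to DMSO and no-cell wells; concentration-response curves fitted and classed.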
Giardia killer: Giardia lamblia killing | Giardia lamblia trophozoite viability | activity change, % at 7.66 µM, hits read low | hit rate 0.15% among 340,000 | AID 540267; in the data active means activity change below about -80%; inconclusive means between about -30% and that limit;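 further: parasites exposed to compound for two days anaerobically before the ATP read; on the % scale 0 is the no-effect control and ±100 the full control effect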
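Giardia lamblia trophozoites (100 cells/well) were incubated with compounds for 48 h at 37 deg C under anaerobic conditions. Viability was read as ATP content by one-step luminescence after 15-30 min at room temperature.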
TGFb SMAD3 inh: blocks TGF-b signaling | HepG2 CAGA-GFP TGF-b/SMAD3 reporter, GFP fluorescence, 18 h; TGF-beta stimulated, 500 pg/mL final | Potency, µM (top dose mostly 46.1 µM), inactives show at the top dose activity, negative = inhibition, hits mostly inhibitors | hit rate 1.2% among 410,000 | AID 588855; further: potency means the concentration at half of the fitted maximal effect; on the % scale 0 is the no-effect control and ±100 the full control effect; nearly all actives have a fitted effect of over 65% in size
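HEPG2 CAGA-GFP cells (1000/well, DMEM with 1% FBS) were pre-incubated 2 h at 37 degrees C, given compound by pin tool, then stimulated with TGF-beta at 500 pg/mL final for 18 h before per-cell GFP fluorescence imaging.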
HepG2 viability: counter-screen for TGF-b inhibitors: cytotoxicity in HepG2 cells | HepG2 CAGA-GFP viability, ATP luminescence, 18 h | Potency, µM (titrated, usually from 46.1 µM), for inactives: at the highest dose activity change, negative = cytotoxicity, usual class: cytotoxic | hit rate 0.76% among 410,000 | AID 588856; further: potency means the concentration at half of the fitted maximal effect
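CellTiter-Glo luminescence gave cytotoxicity after 18 hours at 37 degrees C. The cells were HepG2 CAGA-GFP in 1% FBS DMEM, stimulated with 500 pg/mL TGF-beta after compound addition. %Activity was normalised to no-cell wells (complete cell-killing) and DMSO (no toxicity), and curves were fitted and classified.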
IL1B secr inh: inhibitors of inflammasome signaling (IL-1 beta secretion); AID 743279; hit rate 4.7% among 360,000; activity change, % at 57.5 µM; THP-1 LPS/ATP IL-1B secretion, AlphaLISA, 16 h; hits give low values; in the data active means activity change below about -50%; inconclusive means mostly about -30% to -49%; further: on the % scale 0 is the no-effect control and ±100 the full control effect
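THP-1 cells pretreated 1 hr with compounds (up to 57.5 uM final), then stimulated with LPS (250 ng/mL final) plus ATP (1.25 mM final); secreted IL-1B measured by AlphaLISA after 16 hr, decreased signal indicating inhibition.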
HT1080 IDH1KD tx: HT-1080 IDH1 knockdown cell toxicity (counter line) | HT-1080 IDH1 knockdown viability, ATP luminescence, 48 h | Potency, µM (series often up to 46.1 µM), for the others: top-dose activity, negative = toxicity, actives largely listed as cytotoxic | hit rate 2% among 360,000 | AID 686971;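 further: potency means the concentration at half of the fitted maximal effect; 0% = DMSO wells and -100% = cell-free medium wells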
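Cytotoxicity counter-line: IDH1KD HT-1080, 48 h, CellTiter-Glo. Curves classed by r2, magnitude and activity.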
* marks the source's active call; other numbers are inactive results; ? = inconclusive; / = no result given. Unless noted, the call rests on the fitted dose curve; in most records, active means well fitted curve in the direction sought with a large enough effect; inconclusive means small, poorly fitted or top-dose-only effect, or another doubt; inactive means no such curve, though single readings can be large; an effect the other way counts as inactive or inconclusive.

SMILES | HT1080NT lethal | Giardia killer | TGFb SMAD3 inh | HepG2 viability | IL1B secr inh | HT1080 IDH1KD tx
CSc1cccc(NC(=O)c2ccc(CN3CCc4ccccc4C3)cc2)c1 | -27.1% | -6.5 | 0.0% | -17.2% | -87.7* | ?
CCCC1=Nc2cc(C(=O)N3CCN(c4ccccn4)CC3)ccc2Sc2ccc(C)cc21 | ? | 19.3 | -17.0% | -10.2% | -50.0* | -24.6%
Cc1ccc(NC(=O)c2ccc(C#CC3(O)CCCCC3)cc2)cc1C | 5.7% | -13.7 | -1.0% | -29.9% | 2.0 | 2.8%
COCCNCCCCOc1ccc(C)cc1[N+](=O)[O-] | 11.1% | 4.3 | 2.6% | -10.4% | -3.3 | 9.9%
CCCCN1C[C@H](C)[C@@H](CC(=O)Nc2ccc(OC)cc2)C1=O | 2.3% | / | 8.9% | -2.0% | -3.5 | 4.4%
CCN1CCN(c2ccc(S(=O)(=O)N3CCCCC3)cc2NC(=O)/C=C/c2ccc(OC(F)F)cc2)CC1 | -10.8% | 9.2 | ? | -71.1% | -84.0* | -20.6%
O=C(O)C1CCCCC1C(=O)NCCC(c1ccccc1)c1ccccc1 (stereo not drawn) | -3.1% | 0.8 | -4.4% | -13.7% | 21.9 | 1.5%
CCC[C@@H](CN1CCC[C@H]1CN1C(N)=NC[C@H]1C(C)C)N1C[C@@H](Cc2ccccc2)N(CCCC2CCCC2)C1=N | 1.2% | -23.2 | 19.0% | -10.2% | -63.5* | 0.8%
O=C(N/N=C/c1sc(=O)n(Cc2ccc(Br)cc2)c1Cl)c1ccco1 | -22.9% | 14.1 | ? | -89.5% | -77.6* | -10.2%
O=C(Nc1ccncc1)Nc1ccc(Cl)cc1 | -15.4% | -4.2 | ? | -28.1% | -94.4* | -9.8%
Cc1ccc(N=C2SCCCN2C(=O)C2=COCCO2)cc1Cl | 5.4% | -11.8 | -11.4% | 0.0% | 12.4 | 8.0%
COc1ccc(-n2nnc3c(=O)n(C/C=C/c4ccccc4)cnc32)cc1 | 0.8% | -11.1 | -3.0% | -13.8% | 2.4 | -6.0%
O=C(c1nnsc1S(=O)c1ccc(Cl)cc1)N1CCOCC1 (stereo not drawn) | 13µM* | -8.7 | ? | -98.0% | -104.4* | ?
CCOC(=O)C1CCN(C(=O)c2ccc3c(=O)n4nc(Nc5cc(C)ccc5C)sc4nc3c2)CC1 | -20.7% | 3.1 | 12.6µM* | -25.6% | 33.2 | -19.1%
Cc1cc(C)n(-c2ccc(C(=O)Nc3cccc([N+](=O)[O-])c3)cc2)n1 | ? | 9.9 | 3.3% | -22.5% | ? | -14.0%
Cc1ccc(NC(=O)C2CCCN2C(=O)OC(C)(C)C)cc1C (stereo not drawn) | 2.1% | 10.7 | 2.0% | -20.2% | 20.1 | 4.4%
Cc1c(C(=O)N/N=C/c2ccc(O)cc2)sc(=S)n1C | 0.0% | 14.7 | -5.5% | -2.4% | -1.9 | 23.1%
CCC(C)NS(=O)(=O)c1ccc(OCC(=O)N2CCCC2)cc1 (stereo not drawn) | 1.4% | 16.6 | -0.7% | -9.2% | 2.0 | 0.0%
Cc1ccc(N2C(=O)CC(Sc3cccs3)C2=O)cc1 (stereo not drawn) | 4.4% | 5.8 | -10.9% | 2.8% | -14.5 | -0.7%
O=C(COC(=O)c1ccc(O)cc1)NCCc1c[nH]c2ccccc12 | -11.3% | 11.7 | -7.6% | 0.8% | 16.2 | 0.8%
O=S(=O)(O)c1c(NS(=O)(=O)c2ccccc2)ccc2ccccc12 | / | 1.0 | -1.8% | 5.3% | / | /
CC(C)CNc1ncnc2c1ncn2[C@H]1CN(Cc2ccc(-c3ccccc3)cc2)C[C@@H](CO)O1 | 18.4µM* | / | ? | -26.2% | -26.8 | ?
COc1cccc(Nc2nc(C(C)N)cs2)n1 (stereo not drawn) | ? | / | 9.5% | -34.2% | -17.7 | -8.1%
CSc1nc2ccc(NC(=O)C3=NNC(=O)CC3)cc2s1 | -2.3% | 5.1 | -28.0% | -8.7% | 0.0 | -28.7%
